NCOA3 inh – inhibitors of human steroid receptor coactivator 3 (SRC3); Q9Y6Q9; HEK293 GAL4-SRC3 luciferase reporter, luminescence; inhibition, % at 3.6 µM; actives 0.17% (n = 360,000);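 active means inhibition above a per-campaign cutoff, the mean of all compounds plus 3 SD, cut at about 60% in these data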;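 further: 0% = DMSO-treated cells and 100% = gossypol-treated cells at 36 µM; higher means less SRC3-driven luciferase light from the GAL4 reporter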
COUP-TFII inh – NR2F2 (human) inhibition, primary screen; P24468; HEK293T NGFI-A luciferase reporter, luminescence; inhibition, % at 8.6 µM; actives 0.7% (n = 370,000);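 active means inhibition above a per-plate cutoff, mean inhibition of test wells between control levels plus 3 SD, cut at about 38% in these data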;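 further: cells cotransfected with COUP-TFII expression vector driving the NGFI-A reporter; 0% = median of COUP-TF2 test wells and 100% = reporter-only cells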
SRC2 inh – inhibits human steroid receptor coactivator 2; Q15596; AID 651957; HEK293 GAL4-SRC2 luciferase reporter, luminescence; actives 0.17% (n = 370,000); inhibition, % at 9 µM;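 active means inhibition above the mean inhibition of all tested compounds plus 3 SD, set per campaign, cut at about 52% in these data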;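 further: 0% = DMSO treated cells and 100% = cells given Gossypol at 36 µM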
NR5A2 inv ag – NR5A2 inverse agonism in reporter assay. HEK293T StAR-luciferase reporter, LRH-1 transfected, 24 h. O00482. inhibition, % at 3.6 µM. actives 0.13% (n = 360,000);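 active means inhibition above the mean inhibition of all tested compounds plus 3 SD, cut at about 73% in these data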;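 further: 0% = DMSO wells and 100% = reporter-only cells lacking LRH-1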
Target sequence (O00482 whole entry, looked up): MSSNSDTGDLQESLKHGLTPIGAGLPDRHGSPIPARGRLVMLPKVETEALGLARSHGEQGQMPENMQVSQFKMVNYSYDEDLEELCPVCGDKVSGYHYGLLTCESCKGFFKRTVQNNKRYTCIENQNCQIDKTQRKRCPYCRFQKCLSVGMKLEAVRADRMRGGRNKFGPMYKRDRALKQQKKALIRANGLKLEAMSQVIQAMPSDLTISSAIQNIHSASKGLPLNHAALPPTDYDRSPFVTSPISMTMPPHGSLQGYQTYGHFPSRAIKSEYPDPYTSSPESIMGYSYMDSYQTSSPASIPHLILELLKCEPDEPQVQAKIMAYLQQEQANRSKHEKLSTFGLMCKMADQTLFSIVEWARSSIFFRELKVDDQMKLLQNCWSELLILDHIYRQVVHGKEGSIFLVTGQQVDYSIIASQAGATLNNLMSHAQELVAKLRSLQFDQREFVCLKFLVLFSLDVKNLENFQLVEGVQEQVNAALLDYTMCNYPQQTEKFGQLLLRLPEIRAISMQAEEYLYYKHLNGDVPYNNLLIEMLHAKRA
GalR3 antagonist – antagonists of human GalR3; O60755; HEK293 GalR3-CNG cAMP membrane potential fluorescence; galR3 body fused to GalR1 C-terminus; inhibition, % at 3 µM; actives 0.44% (n = 360,000);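 active means inhibition above the screen-wide average plus 3 SD, cut at about 13% in these data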;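 further: forskolin and galanin both at EC90 stimulate the cells; cAMP rise reported by CNG channel membrane potential dye signal; 0% = forskolin plus galanin with DMSO and 100% = forskolin alone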
SRC1 inh – human NCOA1 inhibition | inhibition, % at 3.6 µM | AID 588354 | HEK293 GAL4-SRC1 luciferase reporter, luminescence | actives 0.12% (n = 360,000) | Q15788;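 active means inhibition above the campaign mean plus 3 SD, with each screening campaign given its own cutoff, cut at about 60% in these data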;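 further: 0% = DMSO treated cells and 100% = gossypol at 36 µM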
Gal4-VP16 ctr – VP16 inhibition counter-screen for COUP-TFII | shares compounds with COUP-TFII inh | HEK293 Gal4-VP16 luciferase reporter, luminescence | inhibition, % at 8.5 µM | actives 25% (n = 2,500); in the data active means inhibition above about 13%
COUP-TFII conf – COUP-TFII (NR2F2) inhibition, confirmation assay; shares compounds with COUP-TFII inh; HEK293 NGFI-A luciferase reporter, luminescence; inhibition, % at 8.5 µM; actives 45% (n = 2,500); AID 687008;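 active means mean inhibition over three repeats above a set limit taken from the earlier primary screen, cut at about 38% in these data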;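 further: 100% = cells given the luciferase reporter alone without the COUP-TF2 vector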
Starred values were filed as active, the others as inactive; · = no result given. Hits are enriched below; roughly 1.1% of the tested compounds scored in any of these assays.

SMILES	NCOA3 inh	COUP-TFII inh	SRC2 inh	NR5A2 inv ag	GalR3 antagonist	SRC1 inh	Gal4-VP16 ctr	COUP-TFII conf
CCc1c(C)nc2ccc(Br)cc2c1SCCC#N	64.3*	38.1*	51.1	-4.2	-1.1	64.6*	12.0	24.1
O=C(Nc1ccc(Br)c(C(F)(F)F)c1)[C@@H]1CC=C[C@@H]2CCN(CC3CC3)C(=O)[C@@H]21	·	0.9	·	·	·	·	·	·
CC(=C1SC(=S)NC1=O)c1ccc(Cl)c(O)c1	·	-3.5	-4.0	·	-8.8	·	·	·
O=C(OCC#CCSc1nnc(-c2cc3ccccc3cc2O)o1)c1ccc(F)cc1	·	-4.0	·	·	·	·	·	·
Cc1cc(N2CCN(C(=O)OC(C)(C)C)C[C@H]2C)ccc1N1C[C@@H](C)O[C@@H](C)C1	·	12.0	28.9	·	-5.7	·	·	·
Cc1ccc(C(=O)N/N=C/c2ccc([N+](=O)[O-])s2)cc1	56.1	53.5*	82.8*	47.5	-0.5	48.0	84.5*	92.6*
COc1ccc(C(=O)CN2C(=O)c3ccccc3S2(=O)=O)cc1	60.6	90.9*	80.7*	35.1	1.4	58.1	51.9*	76.7*
C=C(C(=O)c1ccccc1)C(c1ccccc1)C(C)C(=O)c1ccccc1 (stereo unspecified)	28.0	-21.0	38.1	4.8	-0.2	14.2	·	·
O=C(Nc1ccc(Cl)cn1)C1CCN(S(=O)(=O)c2cccs2)CC1	6.9	52.9*	20.5	21.5	0.4	-21.2	5.6	32.3
CCc1ccc(O)c(N=Cc2cccc(C)c2O)c1	3.8	3.5	14.0	4.5	-7.8	-4.9	·	·
COc1ccc(-n2c(COc3ccc(Cl)cc3)nnc2SCC(=O)Nc2ccc3c(c2)OCO3)cc1	·	7.2	-0.3	·	·	·	·	·
CC(C)(C)n1nc(C2CC2)cc1NC(=O)Nc1ccccc1	·	-6.9	-27.2	·	-2.3	·	·	·
Cc1sc(NC(=O)CN2CCOCC2)nc1-c1ccc2c(c1)CCN2S(=O)(=O)c1ccccc1	19.4	64.9*	-5.8	18.2	-6.7	19.2	8.5	56.0*
Cc1ccc(-c2nnc(SCC(=O)Nc3ccccc3F)o2)cc1	9.2	63.6*	61.6*	32.1	3.9	33.3	24.4*	39.8*
Cc1sc2ncnc(NCC3CCCO3)c2c1C (stereo unspecified)	10.9	10.6	16.5	23.2	-4.4	-6.9	·	·
N=c1c2c(n(Cc3ccc(Cl)cc3)c3c1CCC3)CCC2	69.6*	66.9*	1.7	91.9*	-6.3	48.4	4.0	46.2*
OCCN(CCO)CC(O)COc1ccc(Br)cc1 (stereo unspecified)	21.1	-26.3	-23.2	4.9	6.8	13.2	·	·
O=Cc1s/c(=N\S(=O)(=O)c2ccccc2)n(CCCCl)c1Cl	-5.5	59.9*	-8.6	-1.7	-6.5	-22.1	62.4*	45.9*
O=C(c1ccc(S(=O)(=O)c2cccc(Cl)c2)c([N+](=O)[O-])c1)N1CCN(c2ccccn2)CC1	19.1	45.3*	28.1	1.7	0.2	-0.9	21.4*	8.6
CCOC(=O)N1CCN(C(=O)c2ccc3c(c2)N(Cc2ccc(F)cc2)CCS3)CC1	11.7	37.8*	20.2	-17.7	·	2.2	1.7	-0.9
O=C(N/N=C/c1ccc([N+](=O)[O-])s1)c1ccncc1	26.1	·	·	44.4	·	-3.3	·	·
CCN(c1ccc(NC(=O)c2ccc(N3CCCC3=O)cc2)cc1)C(C)C	22.7	48.6*	26.5	23.7	-3.3	4.0	-8.7	17.9
O=C(C(=O)N1CCN(C(=O)C2CCCC2)CC1)c1cccc(C(F)(F)F)c1	·	-6.6	11.0	·	-3.1	·	·	·
ON=C1c2cc(OCCN3CCCCC3)ccc2-c2ccc(OCCN3CCCCC3)cc21	-16.2	·	·	-17.9	·	-13.5	·	·

Screening data deposited in PubChem BioAssay by The Scripps Research Institute Molecular Screening Center.
